# In all, about 1,200 compounds went through this assay and about 950 (79%) were called active.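 The calls were made as follows: active = signal rises and fitted curve reaches 40% activity at or below the top valid tested dose, in every replicate test; inconclusive = replicate tests give mixed calls; inactive = the rest, including activity in the opposite direction.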 The set was probably picked from earlier hits. A selection follows. Entries with a potency or affinity are not part of this list.
# Assay: compounds raising Bmi1 reporter signal – mouse embryonic stem cells, luciferase, cherry-pick, esBAF inhibitor project, dose response (AID 651717);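 also: luciferase knocked into Bmi1 locus with EF-1a renilla as cell number control; rising ratio signals esBAF inhibition which derepresses Bmi1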
# Conditions: mESC Bmi1-luciferase reporter, firefly/renilla ratio, 24 h, hits give high values; at 35 µM unless noted
row,SMILES,max activity
1,C[C@@H]1CN([C@@H](C)CO)C(=O)c2c(c3ccccc3n2C)-c2ccccc2CO[C@H]1CN(C)C(=O)Nc1ccc2c(c1)OCO2,-5.95% [at 1.1 µM] (inactive)
2,C[C@H]1CN([C@@H](C)CO)C(=O)Cc2cc(NC(=O)C3CCCCC3)ccc2O[C@@H]1CN(C)C(=O)Nc1ccc2c(c1)OCO2,-4.16% [at 2.1 µM] (inactive)
3,C[C@@H]1CN([C@H](C)CO)C(=O)Cc2cc(NC(=O)C3CCCCC3)ccc2O[C@H]1CN(C)C(=O)Nc1ccc2c(c1)OCO2,7.16% [at 1.1 µM] (inactive)
4,C[C@H]1CN([C@@H](C)CO)C(=O)c2cccc(NS(=O)(=O)c3ccccc3)c2O[C@@H]1CN(C)C(=O)Nc1ccc2c(c1)OCO2,-33.5% [at 30 µM] (inactive)
5,COc1ccc2nc(N(CCN(C)C)C(=O)c3ccc4ncsc4c3)sc2c1,43.3% [at 8 µM] (inactive)
6,C[C@H]1CN([C@@H](C)CO)C(=O)c2cccc(NS(=O)(=O)c3ccccc3)c2O[C@H]1CN(C)C(=O)Nc1ccc2c(c1)OCO2,-6.71% (inactive)
7,COc1ccc(N(CC(=O)Nc2ccccc2C(N)=O)S(=O)(=O)c2ccc(C)c([N+](=O)[O-])c2)cc1,17% [at 16 µM] (inactive)
8,COc1ccc(NC(=O)N(C)C[C@H]2OCCCC[C@@H](C)Oc3ccc(NC(=O)Nc4ccc5c(c4)OCO5)cc3C(=O)N([C@H](C)CO)C[C@@H]2C)cc1,12.1% [at 8 µM] (inactive)
9,CCOc1ccc2nc(Cl)c(C3CC(c4ccco4)=NN3S(=O)(=O)c3ccccc3)cc2c1 (centres undefined),9.03% [at 1 µM] (inactive)
10,COC(=O)[C@H]1C[C@@]2(O)CN(S(=O)(=O)c3ccc(C)cc3)C[C@@]2(OC(=O)NCC2CCCCC2)C[C@H]1C(=O)OC,29.2% (inactive)
11,CC1CCN(c2nc3ccc(C(=O)NCCCN4CCCCC4C)cc3s2)CC1 (centres undefined),-33.5% [at 16 µM] (inactive)
12,C[C@@H]1CN([C@H](C)CO)C(=O)c2cc(NC(=O)Nc3ccc4c(c3)OCO4)ccc2O[C@@H](C)CCCCO[C@H]1CN(C)S(=O)(=O)c1cn(C)cn1,5.01% [at 1 µM] (inactive)
13,CC1=C(C(=O)OCc2ccccc2)C(c2ccc(Br)cc2)NC(=O)N1CCCCCC(=O)O (centres undefined),11.1% [at 16 µM] (inactive)
14,CSc1cccc(NC(=O)c2[nH]c(C)c(C(C)=O)c2C)c1,14.1% [at 8 µM] (inactive)
15,C[C@@H]1CCCCO[C@H](CN(C)C(=O)Nc2cccc3ccccc23)[C@H](C)CN([C@@H](C)CO)C(=O)c2cc(NC(=O)CCC(F)(F)F)ccc2O1,26.7% [at 1 µM] (inactive)
16,COc1ccc(-c2cc(C(=O)Nc3cc(OC)cc(C(=O)Nc4cccc(C(F)(F)F)c4)c3)[nH]n2)cc1,9.94% [at 4.2 µM] (inactive)
17,CCOC(=O)COc1c(OC)cc(Cl)cc1C1Nc2ccccc2C(=O)N1c1cccc(C)c1 (centres undefined),28.5% (inactive)
18,O=C(Nc1ccc(Cc2ccc(NC(=O)Nc3cccnc3)cc2)cc1)Nc1cccnc1,25.6% [at 16 µM] (inactive)
19,Cc1ccc(NCC(=O)N/N=C\C(Br)=C\c2ccccc2)cc1,8.26% [at 16 µM] (inactive)
20,CC=Cc1ccc2n(c1=O)C[C@H]1[C@H](CO)[C@@H](C(=O)Nc3ccc(-c4ccccc4)cc3)N(CC)[C@@H]21 (mixture of isomers),5.58% [at 0.26 µM] (inactive)

row,SMILES,max activity
1,CC=Cc1ccc2n(c1=O)C[C@@H]1[C@@H](CO)[C@H](C(=O)Nc3ccc(-c4ccccc4)cc3)N(C)[C@H]21 (mixture of isomers),-24.6% (inactive)
2,CC(=O)c1ccc(N(C(=O)Cc2c[nH]c3ccccc23)C(C(=O)NC2CCCCC2)c2cccs2)cc1 (centres undefined),-9.23% (inactive)
3,Cc1ccc2c(c1)Sc1ccccc1CC2=O,16.2% (inactive)
4,Cn1c(SCc2nc3ccccc3s2)nnc1-c1ccc2c(c1)OCO2,27.7% (inactive)
5,O=C1Nc2ccccc2N=C(c2ccc3c(c2)OCO3)C1N(CCc1ccccc1)C(=O)CSc1ncccn1 (centres undefined),-16.9% (inactive)
6,C[C@@H]1CN([C@@H](C)CO)C(=O)c2cc(NC(=O)Nc3ccc4c(c3)OCO4)ccc2O[C@@H](C)CCCCO[C@H]1CN(C)Cc1ccncc1,-10.2% [at 0.5 µM] (inactive)
7,Cc1ccc2nc(NC(=O)CCNS(=O)(=O)c3cccs3)sc2c1,37.2% (inactive)
8,CNC[C@@H]1OCCCC[C@H](C)Oc2ccc(NS(=O)(=O)c3ccc(C)cc3)cc2C(=O)N([C@H](C)CO)C[C@H]1C,-8.01% [at 1.1 µM] (inactive)
9,O=C1NC(Cc2ccc(O)cc2)c2nc3ccc(Br)cc3c(=O)n2-c2cc3ccccc3cc21 (centres undefined),6.63% [at 8 µM] (inactive)
10,C[C@@H]1CCCCO[C@@H](CN(C)Cc2ccncc2)[C@H](C)CN([C@@H](C)CO)C(=O)c2cc(NC(=O)Nc3ccc4c(c3)OCO4)ccc2O1,-10.3% [at 0.5 µM] (inactive)
11,Cc1ccc(NC(=O)c2ccccc2F)c(NC(=O)c2ccccc2F)c1,39.1% [at 16 µM] (inactive)
12,C[C@@H]1CN([C@H](C)CO)C(=O)c2cccc(NC(=O)Nc3ccc4c(c3)OCO4)c2O[C@H]1CN(C)S(=O)(=O)c1cccs1,36.7% [at 1 µM] (inactive)
13,CN(CC(=O)Nc1ccc(Cl)c(S(=O)(=O)N(C)C)c1)Cc1ccccc1,16.8% [at 1 µM] (inactive)
14,CN1C(=O)c2cc(NC(=O)c3ccc(C#N)cc3)ccc2OC[C@H]2O[C@@H](CC(=O)NC3Cc4ccccc4C3)CC[C@@H]21,-7.14% (inactive)
15,Cc1c(CC(C)C)nc(N)c(C#N)c1-c1ccccc1,8.97% [at 16 µM] (inactive)
16,CC1CC(C)(C)CC2(C1)NC(=O)N(CC(=O)OCC(=O)Nc1cc(S(=O)(=O)N3CCCCC3)ccc1Cl)C2=O (centres undefined),16.1% [at 0.5 µM] (inactive)
17,CCc1ccc(C(=O)CN2C(=O)NC3(CCCCCC3)C2=O)cc1,32.8% (inactive)
18,COc1ccc(CCNC(=O)CSc2nc3ccsc3c(=O)n2Cc2ccccn2)cc1OC,23.9% (inactive)
19,COc1ccc(C(=O)N2CCN(c3ccc(C(C)=O)cc3)CC2)cc1S(=O)(=O)N1CCCC1,26.7% [at 2.1 µM] (inactive)

# Reference: PubChem BioAssay AID651717 (Broad Institute, 2012)
